Source: PubChem BioAssay (Tox21)
Records with an inconclusive call do not appear. The source made the active and inactive calls. Calls follow the shape of the dose curve; as a rule, active = well fitted cell-killing curve with a large enough effect in the repeat runs; inconclusive = weak or mixed curves, or effect the other way; inactive = flat fitted curve, though single readings scatter.

Experiment: cAMP Responsive Elements (CRE) small molecule antagonists, cell-based qHTS assay: qHTS cell viability counter screen (AID 2060913); also: nearly all actives have a fitted effect of over 40% in size
Conditions: CRE-bla HEK293T viability, CellTiter-Glo luminescence, 5 h; series mostly up to 92.4 µM; viability change, negative = cytotoxic: at the top concentration
Method in brief: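 Cytotoxicity counter screen multiplexed with the CRE-bla antagonist read: HEK293T cells in DMEM with dialyzed FBS and 25 mM HEPES were treated 3 hrs under 0.25 uM final NKH477, then viability measured by CellTiter-Glo luminescence.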
% is scaled to controls: 0 for no effect and ±100 for the full control effect.

Structure (SMILES) | viability change, negative = cytotoxic | Potency
O=S(=O)(Cl)c1c(Cl)cccc1Cl | -7.03% (inactive) | –
CC1=NN(c2ccc(S(=O)(=O)O)cc2)C(=O)C1 | 0.647% (inactive) | –
O=[N+]([O-])c1cccc(C(F)(F)F)c1 | 14.7% (inactive) | –
Oc1ccccc1F | -4.56% (inactive) | –
Cc1ccccc1Cl | – | inactive
Cc1nc(C)nc(N2C[C@@H](C)N(c3ccnc([C@@H](C)O)n3)[C@@H](C)C2)n1 | 3.23% [at 42.5 µM] (inactive) | –
CC(O)C(CO)C(C)O (stereo not given) | 2.84% (inactive) | –
c1ccc2c(c1)CCC2 | 0.0194% (inactive) | –
Cn1c(=O)cc(Oc2ccc(F)cc2F)c2cnc(NCC(C)(C)O)nc21 | -3.43% (inactive) | –
O=C(c1ccc(O)cc1)c1ccc(O)c(O)c1O | -4.4% (inactive) | –
COC(=O)CC(C)CCC=C(C)C (stereo not given) | -5.8% (inactive) | –
CCOc1cc(OCC)c(C(=O)CCC(=O)O)cc1OCC | 0.827% [at 42.5 µM] (inactive) | –
O=C(O)CNC(=O)c1ccc([N+](=O)[O-])cc1 | -14.1% (inactive) | –
O=C1NC(=O)[C@@]2(CCOc3ccc(F)cc32)N1 | -4.53% [at 42.5 µM] (inactive) | –
CC1OCCC1=O (stereo not given) | 3.72% (inactive) | –
COC(OC)(C(=O)c1ccccc1)c1ccccc1 | -17.5% (inactive) | –
CCOc1c(N2CCOCC2)cnn(C)c1=O | 3.39% [at 42.5 µM] (inactive) | –
CC(C)C(=O)OCc1cccc(OC(=O)[C@@H]2N3C(=O)[C@@H](NC(=O)Cc4ccccc4)[C@H]3SC2(C)C)c1 | 5.48% [at 42.5 µM] (inactive) | –
Cc1cc(C)c(NC(=O)CN(CC(=O)O)CC(=O)O)c(C)c1Br | -0.584% [at 42.5 µM] (inactive) | –
CCNc1cccc(C)c1 | – | inactive

Experiment: cAMP Responsive Elements (CRE) small molecule agonists, cell-based qHTS assay: qHTS cell viability counter screen (AID 2060914);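 also: viability read after 3 h of compound exposure; nearly all actives have a fitted effect of over 50% in size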
Conditions: CRE-bla HEK293T viability, CellTiter-Glo luminescence, 5 h; series mostly up to 92.4 µM; activity change, negative = cytotoxicity: at the top concentration
Method in brief: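 Cytotoxicity counter screen multiplexed with the CRE-bla reporter assay in HEK 293T cells: 3 h compound exposure at 37 °C, followed by CellTiter-Glo luminescence measured in the same wells.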

Structure (SMILES) | activity change, negative = cytotoxicity | Potency
CC(C)=CCC1=C(O)c2ccccc2C(=O)C1=O | 7.27% (inactive) | –
CNC(=S)N(C)C | – | inactive
O=C1[C@H](CC[C@H](O)c2ccc(F)cc2)[C@@H](c2ccc(O)cc2)N1c1ccc(F)cc1 | 4.48% [at 42.5 µM] (inactive) | –
C=C[Si](OC(C)=O)(OC(C)=O)OC(C)=O | 4.3% (inactive) | –
CC1=C(O)C(=O)C(C)O1 (stereo not given) | -7.13% (inactive) | –
N#[N+]c1ccc2c(S(=O)(=O)[O-])cccc2c1O | -14% (inactive) | –
CO[Si](CCCOCC1CO1)(OC)OC (stereo not given) | – | inactive
CCOc1ccc(NS(=O)(=O)c2ccc(N)cc2)nn1 | -5.23% [at 42.5 µM] (inactive) | –
CO/N=C(\C(=O)N[C@@H]1C(=O)N2C(C(=O)O)=C(CSc3nc(=O)c(O)nn3C)CS[C@H]12)c1csc(N)n1 | 2.6% [at 42.5 µM] (inactive) | –
CC(=O)O[C@]1(C(C)=O)CC[C@H]2[C@@H]3C[C@H](C)C4=CC(=O)CC[C@]4(C)[C@H]3CC[C@@]21C | -12.7% [at 42.5 µM] (inactive) | –
Nc1nc2ccccc2n1Cc1ccc(F)cc1 | -17.4% [at 42.5 µM] (inactive) | –
CCOC(=O)CCc1ccccc1 | 0.737% (inactive) | –
C=C1CCC2CC1C2(C)C (stereo not given) | -0.992% (inactive) | –
CN(C)CCN1CCN(c2cccc(Cl)c2)C1=O | -0.598% [at 42.5 µM] (inactive) | –
CN1CCC[C@H]1c1cccnc1 | – | inactive
c1ccc2nccnc2c1 | 4.77% (inactive) | –
O=C(Cl)c1ccc([N+](=O)[O-])cc1 | 2.03% (inactive) | –
C[C@@H]1CC[C@@]2(OC1)O[C@H]1C[C@H]3[C@@H]4CC[C@H]5C[C@@H](O)CC[C@]5(C)[C@H]4CC(=O)[C@]3(C)[C@H]1[C@@H]2C | -1.47% [at 8.39 µM] (inactive) | –
CCOC(=O)C1=C(C)NC(C)=C(C(=O)OC)C1c1cccc([N+](=O)[O-])c1 (stereo not given) | 6.15% [at 42.5 µM] (inactive) | –
CCCCCCCCC1CCC(=O)O1 (stereo not given) | 10.8% (inactive) | –

Structure (SMILES) | activity change, negative = cytotoxicity | Potency
O=S(=O)(Cl)c1c(Cl)cccc1Cl | -3.43% (inactive) | –
CC1=NN(c2ccc(S(=O)(=O)O)cc2)C(=O)C1 | -1.57% (inactive) | –
O=[N+]([O-])c1cccc(C(F)(F)F)c1 | -1.32% (inactive) | –
Oc1ccccc1F | 1.31% (inactive) | –
Cc1ccccc1Cl | – | inactive
Cc1nc(C)nc(N2C[C@@H](C)N(c3ccnc([C@@H](C)O)n3)[C@@H](C)C2)n1 | 2.82% [at 42.5 µM] (inactive) | –
CC(O)C(CO)C(C)O (stereo not given) | 10.1% (inactive) | –
c1ccc2c(c1)CCC2 | 1.41% (inactive) | –
Cn1c(=O)cc(Oc2ccc(F)cc2F)c2cnc(NCC(C)(C)O)nc21 | 6.61% (inactive) | –
O=C(c1ccc(O)cc1)c1ccc(O)c(O)c1O | 12.7% (inactive) | –
COC(=O)CC(C)CCC=C(C)C (stereo not given) | -0.545% (inactive) | –
CCOc1cc(OCC)c(C(=O)CCC(=O)O)cc1OCC | 16.6% [at 42.5 µM] (inactive) | –
O=C(O)CNC(=O)c1ccc([N+](=O)[O-])cc1 | -10.9% (inactive) | –
O=C1NC(=O)[C@@]2(CCOc3ccc(F)cc32)N1 | -22.9% [at 42.5 µM] (inactive) | –
CC1OCCC1=O (stereo not given) | -2.06% (inactive) | –
COC(OC)(C(=O)c1ccccc1)c1ccccc1 | 2.44% (inactive) | –
CCOc1c(N2CCOCC2)cnn(C)c1=O | -7.78% [at 42.5 µM] (inactive) | –
CC(C)C(=O)OCc1cccc(OC(=O)[C@@H]2N3C(=O)[C@@H](NC(=O)Cc4ccccc4)[C@H]3SC2(C)C)c1 | 14.2% [at 42.5 µM] (inactive) | –
Cc1cc(C)c(NC(=O)CN(CC(=O)O)CC(=O)O)c(C)c1Br | 3.19% [at 42.5 µM] (inactive) | –
CCNc1cccc(C)c1 | – | inactive
